Experimental data published in PubChem BioAssay (NCATS).
Records with an inconclusive call do not appear. Unmarked numbers belong to inactive results. The source made the active and inactive calls. Calls follow the shape of the dose curve; as a rule, active = well fitted cell-killing curve with a large enough effect; inconclusive = small, poorly fitted or top-dose-only effect, or effect the other way; inactive = no such curve, though single readings can be large or run the other way.

Assay: Quantitative High-Throughput drug screen in 47 multiple myeloma cell lines against the NCATS MIPE library collection: SKMM1_PLB cell viability assay (AID 1919863); also: nearly all actives have a fitted effect of over 35% in size; as to viability: series mostly up to about 46 µM
Settings: SKMM1 myeloma viability, CellTiter-Glo ATP, 48 h; viability: hits give low values
Text: PI: Beverly A. Mock Ph.D.
Laboratory of Cancer Biology and Genetics,
Center for Cancer Research, National Cancer Institute,
National Institute of Health, Bethesda, Maryland
Drug resistance and disease progression are common in multiple myeloma (MM) patients, underscoring the need for new therapeutic combinations. […] We hypothesized that effective combinations would reduce MYC expression and enhance p16 activity. […] These preclinical data identify potentially useful drug combinations for evaluation in drug-resistant MM and reveal potential mechanisms of combined drug sensitivity.
Described herein is the primary MIPE qHTS used to cherrypick compounds. Validated compounds were then further tested for potential synergistic activiy.
[1] Peat TJ, Gaikwad SM, Dubois W, Gyabaah-Kessie N, Zhang S, Gorjifard S, Phyo Z, Andres M, Hughitt VK, Simpson RM, Miller MA, Girvin AT, Taylor A, Williams D, D'Antonio N, Zhang Y, Rajagopalan A, Flietner E, Wilson K, Zhang X, Shinn P, Klumpp-Thomas C, McKnight C, Itkin Z, Chen L, Kazandijian D, Zhang J, Michalowski AM, Simmons JK, Keats J, Thomas CJ, Mock BA. Drug combinations identified by high-throughput screening promote cell cycle transition and upregulate Smad pathways in myeloma. Cancer Lett. 2023 Aug 1;568:216284. doi: 10.1016/j.canlet.2023.216284. Epub 2023 Jun 24. PMID: 37356470; PMCID: PMC10408729.
SEQUENCE No. (e.g., 1, 2, 3, etc.); […] (e.g., Cells, Incubation, Reagent, etc.); VALUE and DESCRIPTION.
1; Cells; 5 uL; white, solid bottom 1536-well Greiner assay plate.
2; Compounds; 23 nL; Kalypsis pin tool (Wako USA) equipped with a 1536-well pin head to transfer to the assay plates.
3; Incubation; 48 hours; 37C incubation.
4; Reagent;5uL; CellTiter Glo (Promega).
5; Detector; 425V; Luminescence; Viewlux PerkinElmer.
NOTES (numbers refer to Sequence numbers above)
1. The cell-based screening methods employed in this study were like those previously published. Briefly, the corresponding myeloma cell lines were screened in 1,536-well plates with 500 cells, 5-uL per well for inhibition of cell viability (assessed by measuring ATP levels with CellTiterGlo).
2. NCATS MIPE 4.0 library of approved and investigational drugs were added using the Kalypsis pin tool. Wells treated with DMSO only for 100% viability and media only for 0% viability were used as controls.
3. The assay plates were covered and incubated for 48 hours in a 37C, 5% CO2 incubator with controlled humidity.
4. After 48 hours, CellTilter-GloTM luminescent substrate mix (Promega) reagent was added to the assay plate and plates we incubated for 5 min at room temperature.
5. Signal was measured as median relative luminescence units on a ViewLux (PerkinElmer) multiplate reader.
[1] Heske CM, Davis MI, Baumgart JT, Wilson K, Gormally MV, Chen L, Zhang X, Ceribelli M, Duveau DY, Guha R, Ferrer M, Arnaldez FI, Ji J, Tran HL, Zhang Y, Mendoza A, Helman LJ, Thomas CJ. Matrix Screen Identifies Synergistic Combination of PARP Inhibitors and Nicotinamide Phosphoribosyltransferase (NAMPT) Inhibitors in Ewing Sarcoma. Clin Cancer Res. 2017 Dec 1;23(23):7301-7311. doi: 10.1158/1078-0432.CCR-17-1121. Epub 2017 Sep 12. PMID: 28899971; PMCID: PMC6636827.
Potency is read from the fitted curve at half-maximal effect.

Row | SMILES | Potency | viability [%]
1 | CC(C)c1ccccc1Cc1cc(C(=O)Nc2ccc(S(=O)(=O)c3ccccc3C(C)(C)C)cc2)c(O)c(O)c1O | 13.2 µM (active) | –
2 | COc1ccc(CC2SC(=O)NC2=O)cc1C(=O)NCc1ccc(C(F)(F)F)cc1 (stereo not given) | – | 115
3 | O=C(O)[C@H](Cc1c[nH]c2ccccc12)N1C(=O)c2ccccc2C1=O | – | 111
4 | CC(C)[C@H](C(=O)Nc1ccc(C(=O)NO)cc1)c1ccccc1 | 1.18 µM (active) | –
5 | C[C@H]1C[C@@H]2[C@@H]([C@@H](O)C[C@@]3(C)[C@H]2CC[C@]3(O)C(=O)CO)[C@@]2(C)C=CC(=O)C=C12 | – | 112
6 | Nc1ccc(S(=O)(=O)Nc2ncccn2)cc1 | – | 155
7 | O=C(NCCS(=O)(=O)c1ccc(C(F)(F)F)cn1)c1ccc(Cl)cc1 | – | 128
8 | Cc1cc(CN2CCN(c3c(Br)cnc4nc(-c5ccc(N6CCN(C)CC6)cc5)[nH]c34)CC2)no1 | 10.5 µM (active) | –
9 | Nc1nccc(Oc2ccc(NC(=O)c3c[nH]cc(-c4ccc(F)cc4)c3=O)cc2F)c1Cl | 23.5 µM (active) | –
10 | Cc1c(CN2CCN(S(C)(=O)=O)CC2)sc2c(N3CCOCC3)nc(-c3cnc(N)nc3)nc12 | 0.0833 µM (active) | –
11 | COC(=O)c1ccc2c(C(=Nc3ccc(N(C)C(=O)CN4CCN(C)CC4)cc3)c3ccccc3)c(O)[nH]c2c1 | 9.35 µM (active) | –
12 | COc1cc(C(=O)N2CCC(N3CCN(C)CC3)CC2)ccc1Nc1ncc2c(n1)N(C)c1ccccc1C(=O)N2C | 5.9 µM (active) | –
13 | CCC[C@H](NC(=O)C(C#N)=Cc1cccc(Br)n1)c1ccccc1 | 2.96 µM (active) | –
14 | Cn1c(CNc2ccc(C(=N)N)cc2)nc2cc(C(=O)N(CCC(=O)O)c3ccccn3)ccc21 | – | 127
15 | COc1cc2ncn(-c3cc(OCc4ccccc4C(F)(F)F)c(C(N)=O)s3)c2cc1OC | 0.166 µM (active) | –
16 | NC(=O)Nc1cc(-c2cccc(F)c2)sc1C(=O)N[C@H]1CCCNC1 | 7.43 µM (active) | –
17 | Cc1cc(C(=O)N2CCN(c3cccc(Cl)c3)CC2)n(-c2ccccc2)n1 | 0.296 µM (active) | –
18 | CC(=O)Nc1sc2c(c1-c1nc3ccccc3s1)CNC2 | 16.6 µM (active) | –
19 | Cn1c2ccccc2c2c3c(c4c5ccccc5n(CCC#N)c4c21)CNC3=O | 8.33 µM (active) | –
20 | COc1cc(C)c(Sc2cnc(NC(=O)c3ccc(CNC(C)C(C)C)cc3)s2)cc1C(=O)N1CCN(C(C)=O)CC1 (stereo not given) | 18.7 µM (active) | –

Row | SMILES | Potency | viability [%]
21 | NC1(Cc2ccc(Cl)cc2)CCN(c2ncnc3[nH]ccc23)CC1 | 18.7 µM (active) | –
22 | COc1cc2c(Oc3ccc4[nH]c(C)cc4c3F)ncnc2cc1OCCCN1CCCC1 | 20.9 µM (active) | –
23 | OCc1ccc(-c2ccc(-c3ccc(CO)s3)o2)s1 | 20.9 µM (active) | –
24 | COC(=O)Nc1nc2ccc(C(=O)c3ccc(F)cc3)cc2[nH]1 | 0.469 µM (active) | –
25 | COc1cc2c(NC3CCN(C(C)C)CC3)nc(C3CCCCC3)nc2cc1OCCCN1CCCC1 | 11.8 µM (active) | –
26 | Cc1ccc(-c2ncn(-c3ccc(Nc4nccc(-c5cccc(N6CCOCC6)c5)n4)cc3)n2)cn1 | 0.235 µM (active) | –
27 | Cc1cc(Nc2cc(N3CCN(C)CC3)nc(Sc3ccc(NC(=O)C4CC4)cc3)n2)n[nH]1 | 16.6 µM (active) | –
28 | COc1ccc(OC)c(-c2nnc3ccc(-c4ccc(OC)c(O[C@@H]5CCOC5)c4)nn23)c1 | 18.7 µM (active) | –
29 | COc1cc2c(Oc3ccc(NC(=O)C4(C(=O)Nc5ccc(F)cc5)CC4)cc3F)ccnc2cc1OCCCN1CCOCC1 | 20.9 µM (active) | –
30 | C=CCn1c(=O)c2cnc(Nc3ccc(N4CCN(C)CC4)cc3)nc2n1-c1cccc(C(C)(C)O)n1 | 0.469 µM (active) | –
31 | Cc1cc(Nc2ncnc3ccc(-c4ccc(CNCCS(C)(=O)=O)o4)cc23)ccc1Oc1ccn2ncnc2c1 | 26.4 µM (active) | –
32 | CC[C@H]1CN2CCc3cc(OC)c(OC)cc3[C@H]2C[C@@H]1C[C@@H]1NCCc2cc(OC)c(OC)cc21 | 0.296 µM (active) | –
33 | Fc1cc(-c2cccc3ncc(-c4cnn(C5CCNCC5)c4)nc23)cc(F)c1CN1CCOCC1 | 23.5 µM (active) | –
34 | CC[C@@H]1C(=O)N(C)c2cnc(Nc3ccc(C(=O)NC4CCN(C)CC4)cc3OC)nc2N1C1CCCC1 | 0.235 µM (active) | –
35 | CCN1CCN(CC(=O)Nc2ccc(-c3cccc4c(=O)cc(N5CCOCC5)oc34)c3sc4ccccc4c23)CC1 | 7.43 µM (active) | –
36 | Cc1[nH]nc2ccc(-c3cncc(OC[C@@H](N)Cc4ccccc4)c3)cc12 | 8.33 µM (active) | –
37 | C=CC(=O)Nc1cccc(Oc2nc(Nc3ccc(N4CCN(C)CC4)cc3)ncc2Cl)c1 | 18.7 µM (active) | –
38 | CC(C)(O)c1cc2nc(-c3cnc(N)nc3)nc(N3CCOCC3)c2s1 | 0.235 µM (active) | –
39 | CNC(=O)c1cc(Oc2ccc(NC(=O)Nc3cc(C(C)(C)C)nn3-c3ccc4ncccc4c3)c(F)c2)ccn1 | 14.8 µM (active) | –
40 | CN1CCN(c2ccc3nc(-c4c(N)c5c(F)cccc5[nH]c4=O)[nH]c3c2)CC1 | 18.7 µM (active) | –
